The source of these data is PubChem BioAssay (NCI).

About 79,000 compounds went through this panel and 15% of them were active in at least one assay; those are over-represented in the sample as a whole. A number with no mark means an inactive call. Rule as the data show it: active = growth inhibition above about 70%; inactive = the rest.

This test can be described thus: NCI Yeast Anticancer Drug Screen. Data for the mlh1 rad18 strain (AID 175). Particulars: S. cerevisiae mlh1 rad18 strain growth inhibition; at 50.0 µM; hits give high values. In short, it runs like this:
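Compound-treated yeast growth, normalised to vehicle controls. Strain bears defined DNA repair mutations.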
As for `Cc1cccc(-c2nc3sc(-c4cccc(C)n4)nc3s2)n1`, the growth inhibition is -16.3%.

For the molecule `O=C1C2CC3C(C2)C13`, the growth inhibition is 11.5%.

Take `CC1COC(C)(C)O1` (centres undefined): the growth inhibition was 11.2%.

On to `Cc1ncnc(N)c1N`, for which the growth inhibition is 2.8%.

Take `Cc1cc([N+](=O)[O-])c(NCCOC(=O)c2ccc([N+](=O)[O-])cc2)c([N+](=O)[O-])c1`: the growth inhibition is -10.7%.

For the molecule `Clc1cccc(CC(Br)Br)c1`, the growth inhibition is 14.5%.

Take `Cc1nc2c(cnn2C)c(=O)n1-c1ccccc1Cl`: the growth inhibition is 17.3%.

Regarding `C=CCNC(=S)/N=C/c1c(C(=O)OCC)[nH]n(-c2ccccc2)c1=O`, the growth inhibition was -54.6%.

On to `O=C(CC(=O)c1ccccc1)Cc1ccccc1.O=C(CC(=O)c1ccccc1)Cc1ccccc1.[Cu]`, for which the growth inhibition was 41.2%.

`CN1C(c2ccccc2)=C(C#N)C(=O)CC(c2cccs2)N1C` (centres undefined): the growth inhibition was 8.25%.

As for `[O-][n+]1ccc(Cl)cc1`, the growth inhibition was -9.35%.

For the molecule `CCCCCCCCCCCCOc1ccc(F)cc1C`, the growth inhibition was 13.4%.

On to `COc1ccc(NS(=O)(=O)c2ccc(NC(=O)NCCCl)cc2)nn1`, for which the growth inhibition was 5.85%.

Take `CC(C)n1c(=S)[nH]c2c(=O)[nH]c(=O)[nH]c21`: the growth inhibition is -17.4%.
